# Key:
# Assay in all cases: DAPPL (digital affinity profiling via proximity ligation, sequencing); 10 mM Tris-HCl pH 7.5, 50 mM NaCl, 1 mM DTT, 4% glycerol, room temperature, 30 min; GST-TFs on glutathione beads, 16-mer random dsDNA library, 0.1% formaldehyde crosslink after washing; high values mean tight binding
# FEV = target: T1, FEV (Homo sapiens, UniProt Q99581 1-238); conditions: protein: recombinant; tags: N-terminal GST; dsDNA, one strand shown
# T1 sequence: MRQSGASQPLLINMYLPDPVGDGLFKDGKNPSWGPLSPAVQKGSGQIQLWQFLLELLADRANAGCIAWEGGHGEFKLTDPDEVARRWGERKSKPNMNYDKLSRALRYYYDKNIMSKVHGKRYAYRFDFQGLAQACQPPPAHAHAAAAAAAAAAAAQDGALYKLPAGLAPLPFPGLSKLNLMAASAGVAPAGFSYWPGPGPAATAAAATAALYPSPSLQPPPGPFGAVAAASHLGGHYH
# Method in brief: (§1)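 Pools of DNA-barcoded human transcription factors, expressed in yeast as GST fusions on glutathione beads and combined with a tag-only sample, were incubated with 200 nmole of a 16-mer random double-stranded DNA library. Incubation took 30 min at room temperature in Tris/NaCl/DTT/glycerol buffer and was followed by washing, 0.1% formaldehyde crosslinking, proximity ligation (BsaI/T4 ligase, 1 h, 37 °C), PCR amplification and sequencing on an Illumina NextSeq500. Binding signal is the ratio of a hexamer's read frequency for a factor to its frequency for the tag-only sample.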
# ETV5 = ETV5 (Homo sapiens, UniProt P41161 1-510); conditions: protein: recombinant; tags: N-terminal GST; dsDNA, one strand shown
# Sequence of ETV5 (P41161 whole entry): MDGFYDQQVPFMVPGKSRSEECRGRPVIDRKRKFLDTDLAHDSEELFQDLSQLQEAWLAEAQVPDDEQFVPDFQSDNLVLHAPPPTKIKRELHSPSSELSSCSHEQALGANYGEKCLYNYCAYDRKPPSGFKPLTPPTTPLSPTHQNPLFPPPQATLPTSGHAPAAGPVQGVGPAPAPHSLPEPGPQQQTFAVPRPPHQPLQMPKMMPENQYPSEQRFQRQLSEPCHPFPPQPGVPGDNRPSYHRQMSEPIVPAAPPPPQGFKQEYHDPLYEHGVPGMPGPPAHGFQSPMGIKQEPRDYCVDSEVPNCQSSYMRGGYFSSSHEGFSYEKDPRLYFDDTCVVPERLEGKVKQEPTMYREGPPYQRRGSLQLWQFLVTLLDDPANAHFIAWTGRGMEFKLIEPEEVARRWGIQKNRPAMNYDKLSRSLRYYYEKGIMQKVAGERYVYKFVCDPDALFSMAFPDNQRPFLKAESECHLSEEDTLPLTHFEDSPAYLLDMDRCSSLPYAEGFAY
# Method in brief: as §1
# HSF1 = HSF1 (Homo sapiens, UniProt Q00613 1-529); conditions: protein: recombinant; tags: N-terminal GST; chain copies: 3; dsDNA, one strand shown
# Sequence of HSF1 (Q00613 whole entry): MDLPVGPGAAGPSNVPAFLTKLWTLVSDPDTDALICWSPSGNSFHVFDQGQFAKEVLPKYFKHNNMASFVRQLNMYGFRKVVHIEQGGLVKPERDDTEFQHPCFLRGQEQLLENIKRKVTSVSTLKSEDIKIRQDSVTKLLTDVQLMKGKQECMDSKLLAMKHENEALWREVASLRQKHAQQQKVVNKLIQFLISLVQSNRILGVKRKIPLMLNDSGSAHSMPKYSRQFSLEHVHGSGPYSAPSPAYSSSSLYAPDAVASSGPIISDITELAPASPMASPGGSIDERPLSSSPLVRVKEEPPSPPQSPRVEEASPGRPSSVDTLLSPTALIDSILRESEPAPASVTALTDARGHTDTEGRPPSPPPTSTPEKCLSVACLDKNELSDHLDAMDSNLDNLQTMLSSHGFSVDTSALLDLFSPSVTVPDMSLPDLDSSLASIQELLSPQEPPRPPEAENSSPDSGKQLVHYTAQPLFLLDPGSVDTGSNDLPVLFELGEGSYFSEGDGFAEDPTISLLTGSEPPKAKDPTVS
# Method in brief: as §1
# SPIC = target: T2, SPIC (Homo sapiens, UniProt Q8N5J4 1-248); conditions: protein: recombinant; tags: N-terminal GST; dsDNA, one strand shown
# T2 sequence: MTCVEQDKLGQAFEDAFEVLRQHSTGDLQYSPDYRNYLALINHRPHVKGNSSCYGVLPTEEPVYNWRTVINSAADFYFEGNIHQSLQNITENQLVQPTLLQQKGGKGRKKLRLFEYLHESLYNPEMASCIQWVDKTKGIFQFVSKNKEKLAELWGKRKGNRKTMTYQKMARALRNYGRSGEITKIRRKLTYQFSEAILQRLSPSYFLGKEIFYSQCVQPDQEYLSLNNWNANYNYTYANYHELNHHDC
# Method in brief: as §1
# ELF4 = ELF4 (Homo sapiens, UniProt Q99607 1-663); conditions: protein: recombinant; tags: N-terminal GST; dsDNA, one strand shown
# Sequence of ELF4 (Q99607 whole entry): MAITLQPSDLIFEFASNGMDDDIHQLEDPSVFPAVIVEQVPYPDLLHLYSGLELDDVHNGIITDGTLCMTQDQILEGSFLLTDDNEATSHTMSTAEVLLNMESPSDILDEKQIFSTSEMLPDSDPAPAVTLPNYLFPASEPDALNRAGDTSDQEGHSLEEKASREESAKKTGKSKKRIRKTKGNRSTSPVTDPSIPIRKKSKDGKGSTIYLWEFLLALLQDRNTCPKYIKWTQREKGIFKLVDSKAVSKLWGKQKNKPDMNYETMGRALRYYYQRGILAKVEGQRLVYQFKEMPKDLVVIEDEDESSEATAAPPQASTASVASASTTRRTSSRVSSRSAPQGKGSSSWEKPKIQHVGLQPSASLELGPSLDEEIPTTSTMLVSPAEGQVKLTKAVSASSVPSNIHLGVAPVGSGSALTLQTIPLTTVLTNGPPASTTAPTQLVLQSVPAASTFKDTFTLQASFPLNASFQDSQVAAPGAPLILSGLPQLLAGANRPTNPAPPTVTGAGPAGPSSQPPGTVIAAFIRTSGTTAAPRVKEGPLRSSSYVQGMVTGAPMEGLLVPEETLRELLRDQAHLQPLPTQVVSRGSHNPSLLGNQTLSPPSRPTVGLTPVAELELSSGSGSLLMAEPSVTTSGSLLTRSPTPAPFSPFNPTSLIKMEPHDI
# Method in brief: as §1
# ELK4 = target: T3, ELK4 (Homo sapiens, UniProt P28324-2 1-405); conditions: protein: recombinant; tags: N-terminal GST; dsDNA, one strand shown
# T3 sequence: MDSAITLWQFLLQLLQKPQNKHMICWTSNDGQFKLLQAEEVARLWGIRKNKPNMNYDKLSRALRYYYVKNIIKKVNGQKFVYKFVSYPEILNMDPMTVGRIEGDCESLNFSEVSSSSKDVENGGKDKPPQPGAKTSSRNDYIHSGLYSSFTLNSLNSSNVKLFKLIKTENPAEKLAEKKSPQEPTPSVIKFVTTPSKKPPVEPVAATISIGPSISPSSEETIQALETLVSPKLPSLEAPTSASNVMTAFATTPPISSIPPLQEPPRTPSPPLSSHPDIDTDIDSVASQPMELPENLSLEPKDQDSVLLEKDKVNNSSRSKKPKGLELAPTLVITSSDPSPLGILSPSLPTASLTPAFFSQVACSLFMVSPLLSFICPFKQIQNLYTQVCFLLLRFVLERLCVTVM
# Method in brief: as §1
# ETV2 = target: T4, ETV2 (Homo sapiens, UniProt O00321 1-342); conditions: protein: recombinant; tags: N-terminal GST; dsDNA, one strand shown
# T4 sequence: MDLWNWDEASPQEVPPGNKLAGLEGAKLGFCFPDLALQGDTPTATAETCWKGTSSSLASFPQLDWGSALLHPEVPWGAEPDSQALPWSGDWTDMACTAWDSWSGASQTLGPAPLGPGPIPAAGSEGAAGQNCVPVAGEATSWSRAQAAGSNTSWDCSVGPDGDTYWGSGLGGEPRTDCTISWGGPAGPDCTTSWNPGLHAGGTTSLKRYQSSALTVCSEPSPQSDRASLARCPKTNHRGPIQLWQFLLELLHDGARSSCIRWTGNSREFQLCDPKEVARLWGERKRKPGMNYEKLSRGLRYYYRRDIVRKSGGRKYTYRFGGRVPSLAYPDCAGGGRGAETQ
# Method in brief: as §1
# ELF3 = target: T5, ELF3 (Homo sapiens, UniProt P78545 1-371); conditions: protein: recombinant; tags: N-terminal GST; dsDNA, one strand shown
# T5 sequence: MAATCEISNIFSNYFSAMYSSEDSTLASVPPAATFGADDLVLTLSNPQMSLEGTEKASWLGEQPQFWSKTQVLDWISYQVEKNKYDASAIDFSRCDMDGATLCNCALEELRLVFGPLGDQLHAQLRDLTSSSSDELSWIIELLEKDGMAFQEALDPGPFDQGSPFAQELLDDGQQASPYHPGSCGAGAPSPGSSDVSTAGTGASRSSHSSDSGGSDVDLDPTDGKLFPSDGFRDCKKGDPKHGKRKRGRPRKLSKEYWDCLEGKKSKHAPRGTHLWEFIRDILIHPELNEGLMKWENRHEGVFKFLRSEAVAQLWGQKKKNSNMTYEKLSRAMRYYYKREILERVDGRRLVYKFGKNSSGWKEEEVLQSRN
# Method in brief: as §1
# CRX = CRX (Homo sapiens, UniProt O43186 1-299); conditions: protein: recombinant; tags: N-terminal GST; dsDNA, one strand shown
# Sequence of CRX (O43186 whole entry): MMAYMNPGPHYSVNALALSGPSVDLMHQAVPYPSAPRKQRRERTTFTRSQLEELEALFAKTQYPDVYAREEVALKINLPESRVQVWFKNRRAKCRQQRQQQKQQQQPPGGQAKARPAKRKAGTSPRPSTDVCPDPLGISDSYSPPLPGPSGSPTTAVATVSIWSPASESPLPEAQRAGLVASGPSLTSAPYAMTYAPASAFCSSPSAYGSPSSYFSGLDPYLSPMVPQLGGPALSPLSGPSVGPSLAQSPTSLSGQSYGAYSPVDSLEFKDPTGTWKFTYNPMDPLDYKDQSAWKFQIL
# Method in brief: as §1
# ETV1 = ETV1 (Homo sapiens, UniProt P50549 1-477); conditions: protein: recombinant; tags: N-terminal GST; dsDNA, one strand shown
# Sequence of ETV1 (P50549 whole entry): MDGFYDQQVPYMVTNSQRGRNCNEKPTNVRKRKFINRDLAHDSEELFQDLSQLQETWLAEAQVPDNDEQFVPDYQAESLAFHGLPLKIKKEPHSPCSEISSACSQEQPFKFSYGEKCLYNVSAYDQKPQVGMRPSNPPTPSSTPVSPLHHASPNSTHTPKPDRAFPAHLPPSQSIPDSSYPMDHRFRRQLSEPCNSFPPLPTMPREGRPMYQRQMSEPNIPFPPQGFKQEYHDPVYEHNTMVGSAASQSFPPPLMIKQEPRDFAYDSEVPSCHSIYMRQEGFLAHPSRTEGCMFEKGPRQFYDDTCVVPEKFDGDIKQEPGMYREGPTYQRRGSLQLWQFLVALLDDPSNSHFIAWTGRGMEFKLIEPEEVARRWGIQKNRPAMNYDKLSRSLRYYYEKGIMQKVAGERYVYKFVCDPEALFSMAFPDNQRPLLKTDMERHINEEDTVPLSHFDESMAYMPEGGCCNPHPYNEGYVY
# Method in brief: as §1
sequence,measurement,setting,value
TCACTC,binding signal,FEV,"1.23 fold enrichment (6-mer frequency, TF over GST control)"
same,binding signal,ETV5,"1.19 fold enrichment (6-mer frequency, TF over GST control)"
same,binding signal,HSF1,"1.11 fold enrichment (6-mer frequency, TF over GST control)"
same,binding signal,SPIC,"1.3 fold enrichment (6-mer frequency, TF over GST control)"
same,binding signal,ELF4,"1.24 fold enrichment (6-mer frequency, TF over GST control)"
same,binding signal,ELK4,"1.34 fold enrichment (6-mer frequency, TF over GST control)"
same,binding signal,ETV2,"1.35 fold enrichment (6-mer frequency, TF over GST control)"
same,binding signal,ELF3,"1.26 fold enrichment (6-mer frequency, TF over GST control)"
same,binding signal,CRX,"1.05 fold enrichment (6-mer frequency, TF over GST control)"
same,binding signal,ETV1,"1.18 fold enrichment (6-mer frequency, TF over GST control)"
